Bioassay records from PubChem BioAssay.
Cardio protect – protects H9c2 cardiomyocytes from peroxide injury | AID 588492 | protection from H2O2 cell death, % at 20 µM | H2O2 injury protection, ATPLite, 2 h | 0.63% of 360,000 active;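 active = compounds giving at least 50% protection of heart cells from peroxide-induced death in the single-dose screen, raw or plate-pattern-corrected value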
sPLA2-III inh – Inhibits HGIII-sPLA2 liposome hydrolysis, primary screen; inhibition, % at 12.2 µM; AID 743126; QFRET BODIPY PC-A2 liposome hydrolysis, fluorescence; 0.56% of 370,000 active; Q9NZ20;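 active = inhibition above mean plus 3 SD of compounds lying within the high and low control bounds, cut at about 19% in these data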
Myeloid diff 2 – compounds promoting myeloid differentiation; AID 624256; 1% of 360,000 active; calls only at 10 µM; ER-HoxA9 myeloid progenitors, lysozyme-GFP differentiation, flow cytometry;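 active = normalized GFP-positive differentiation at or above the plate's own cutoff, the solvent-only control mean plus 3 SD; inconclusive = no clear call, values can overlap the other calls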;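 note: cells exposed to compound for four days before flow analysis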
DAGLB inhibitor – diacylglycerol lipase beta (human) inhibition; HEK293T DAGLB membrane lysate, EnzChek fluorogenic substrate; inhibition, % at 5.17 µM; 0.059% of 340,000 active; in the data active = inhibition above about 34%
Rtt109 Vps75 – inhibitors of Candida albicans Rtt109/Vps75 histone acetyltransferase; Q5AAJ8; purified Rtt109/Vps75, ThioGlo CoA-SH fluorescence, 4 h; inhibition, % at 34.9 µM; 0.16% of 330,000 active;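 active = inhibition of at least 50% in every replicate; inconclusive = best replicate reaches 50% inhibition but some replicates fall short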
ABHD5 PLIN5 PPI – blocks binding of human ABHD5 to perilipin-5 | Split G. princeps luciferase complementation, luminescence, 4 h | inhibition, % at 4 µM | 0.78% of 360,000 active | AID 602281;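 active = inhibition above the mean inhibition across every tested compound plus 3 SD, cut at about 22% in these data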
Target sequence (Q00G26 whole entry, looked up): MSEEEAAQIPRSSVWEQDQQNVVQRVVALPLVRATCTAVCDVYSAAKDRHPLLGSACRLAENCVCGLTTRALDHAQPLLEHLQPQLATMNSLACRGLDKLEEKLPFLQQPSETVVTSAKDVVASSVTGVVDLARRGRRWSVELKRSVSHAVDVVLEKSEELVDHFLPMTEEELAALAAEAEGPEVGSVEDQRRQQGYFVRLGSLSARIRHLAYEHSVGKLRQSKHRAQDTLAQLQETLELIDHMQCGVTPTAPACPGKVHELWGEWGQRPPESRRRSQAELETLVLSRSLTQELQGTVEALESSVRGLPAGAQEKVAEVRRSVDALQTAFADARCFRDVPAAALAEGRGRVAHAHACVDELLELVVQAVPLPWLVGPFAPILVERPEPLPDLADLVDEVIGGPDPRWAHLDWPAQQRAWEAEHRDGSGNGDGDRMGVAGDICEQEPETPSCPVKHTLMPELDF
Target sequence (Q8WTS1 whole entry, looked up): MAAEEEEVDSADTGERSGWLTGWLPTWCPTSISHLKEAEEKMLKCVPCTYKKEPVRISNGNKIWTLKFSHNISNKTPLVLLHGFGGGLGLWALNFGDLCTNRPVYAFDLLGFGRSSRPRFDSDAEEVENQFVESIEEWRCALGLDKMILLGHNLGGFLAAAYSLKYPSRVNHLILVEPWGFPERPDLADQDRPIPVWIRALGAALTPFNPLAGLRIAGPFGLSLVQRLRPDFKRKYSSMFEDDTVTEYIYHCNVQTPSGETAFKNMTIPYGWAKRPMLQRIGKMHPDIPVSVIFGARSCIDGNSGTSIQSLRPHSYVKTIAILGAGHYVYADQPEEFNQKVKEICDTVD
ABHD5 PLIN5 conf – ABHD5-PLIN5 interaction inhibition, confirmed; shares compounds with ABHD5 PLIN5 PPI; biochemical ABHD5-PLIN5 interaction, luminescence; inhibition, % at 4 µM; 67% of 2,200 active; in the data active = inhibition above about 23%
HNF4 counter – counter-screen for ABHD5-PLIN5 inhibitors: HNF4 split-luciferase; shares compounds with ABHD5 PLIN5 PPI; HNF4 dimerization, luminescence, biochemical; inhibition, % at 4 µM; 77% of 2,200 active; AID 651674;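 active = mean inhibition across replicate wells exceeding the computed hit threshold, cut at about 13% in these data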;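 note: light from luciferase halves that rejoin when HNF4 fusion proteins dimerize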
Each line names hits and unclear results; the compound was inactive in the other large screens (follow-up assays come after a bar, where shown); ! = not active in a repeat. This is a sample that favours compounds with a hit; in the whole collection about 2.9% have one here.

O=S(=O)(Cc1cc(-c2ccc(Cl)cc2)no1)c1ccccc1	none
COc1ccc(-c2nn(-c3ccccc3)cc2/C=C/C(=O)OCC(=O)Nc2ccccc2C#N)cc1	none
Cn1nnc(NC(=S)NC(=O)/C=C/c2ccco2)n1	ABHD5 PLIN5 PPI 24 | ABHD5 PLIN5 conf inactive | HNF4 counter inactive
CCCCCCN1C=CC=C/C1=C/C=C(C#N)C#N	none
C=CCn1c(SCC(=O)NC2CCCC2)nc2scc(-c3ccco3)c2c1=O	ABHD5 PLIN5 PPI 43 | ABHD5 PLIN5 conf 36 | HNF4 counter 86
COc1ccc(CNC(=O)CCCn2nc(C)n3c(cc4sccc43)c2=O)cc1	none
C=C1C(=O)[C@@]23[C@H](O)C[C@@H]4C(C)(C)CC[C@H](O)[C@@]4(C)[C@@H]2CC[C@@H]1[C@H]3O	Myeloid diff 2 inconclusive, ABHD5 PLIN5 PPI 52.8 | ABHD5 PLIN5 conf 84.8 | HNF4 counter 77.8
COC(=O)c1sccc1NC(=S)NCc1ccc(Cl)cc1	none
Cc1c(Cl)sn(-c2ccc(Cl)cc2)c1=O	Myeloid diff 2 inconclusive, ABHD5 PLIN5 PPI 26.1 | ABHD5 PLIN5 conf 77.5 | HNF4 counter 106.6
COc1ccc(CNC(=O)CSCc2cccc(Cl)c2)cc1	ABHD5 PLIN5 PPI 67.5 | ABHD5 PLIN5 conf inactive | HNF4 counter inactive
CCOC(=O)c1c(NC(C)=O)sc2c1CCC(C=O)=C2Sc1ccccc1	Myeloid diff 2 inconclusive, ABHD5 PLIN5 PPI 65.0 | ABHD5 PLIN5 conf 76.1 | HNF4 counter 17.0
COCCn1c(SCC(=O)Nc2nnc(C)s2)nnc1-c1ccoc1C	none
NCCCCCc1cn(CC(=O)NCCCCCCCCCCC(=O)N2CCNCC2)nn1	ABHD5 PLIN5 PPI 93.4 | ABHD5 PLIN5 conf inactive | HNF4 counter inactive
CNC(=O)/C(C#N)=C/c1c(N(Cc2ccccc2)Cc2ccccc2)nc2c(C)cccn2c1=O	none
COc1ccc(Oc2cc(F)nc(N)n2)cc1	none
CC(C)C(Cl)=NOC(=O)Nc1ccc(S(N)(=O)=O)cc1	ABHD5 PLIN5 PPI 28.9 (no result: Myeloid diff 2) | ABHD5 PLIN5 conf 68.5 | HNF4 counter 87.2
O=C(NC1CCCCC1)C(c1ccc(C(F)(F)F)cc1)n1c(=O)c(-c2ccco2)nc2ccccc21 (stereo unspecified)	ABHD5 PLIN5 PPI 84.5 (no result: Cardio protect, DAGLB inhibitor, Rtt109 Vps75) | ABHD5 PLIN5 conf 90.5 | HNF4 counter 12.5
O=C(O)C(Cc1ccccc1)N1C(=O)CCC1=O (stereo unspecified)	none
CCc1cc2ccc(C)cc2nc1SCC(=O)c1ccc(NC(C)=O)cc1	none
N=c1c(S(=O)(=O)c2ccccc2)cc2c(=O)n3ccccc3nc2n1Cc1ccco1	ABHD5 PLIN5 PPI 25.0 | ABHD5 PLIN5 conf inactive | HNF4 counter 25.0
Cc1sc2nc3c4ccccc4c(NCc4ccco4)nn3c(=O)c2c1C	Myeloid diff 2 active, ABHD5 PLIN5 PPI 31.6 | ABHD5 PLIN5 conf 45.9 | HNF4 counter 62.8
O=C1CSC(c2ccc(Cl)cc2)N1Nc1nc(N2CCOCC2)nc(N2CCOCC2)n1 (stereo unspecified)	none
CCOC(=O)/C(=C\c1ccc(OC(F)F)cc1)C1=Nn2c(nnc2-c2ccc(Cl)cc2)SC1	Myeloid diff 2 inconclusive (no result: sPLA2-III inh)
C=CCn1c(CCSCc2ccc(OC)c(C)c2)n[nH]c1=S	none
Cc1ccc(CS(=O)(=O)c2ncc(Cl)c(C(=O)Nc3nnc(C(C)C)s3)n2)cc1	Myeloid diff 2 inconclusive, ABHD5 PLIN5 PPI 56.6 | ABHD5 PLIN5 conf 87.2 | HNF4 counter 55.4
O=C1/C(=C\c2ccco2)NC(=S)N1c1ccccc1	ABHD5 PLIN5 PPI 25.0 | ABHD5 PLIN5 conf 30.0 | HNF4 counter 44.4
O=S(=O)(NN1CCOCC1)c1ccc(Br)s1	none
O=C(COc1ccccc1Cl)NCCNC(=O)c1cccnc1	none
Cc1nc(NC(=O)/C=C/c2ccccc2)n[nH]1	ABHD5 PLIN5 PPI 25 | ABHD5 PLIN5 conf 42 | HNF4 counter 38
Cn1cccc1/C=C1\CCC/C(=C\c2cccn2C)C1=O	ABHD5 PLIN5 PPI 47.8 | ABHD5 PLIN5 conf inactive | HNF4 counter 39.9
OCCN1CCN(CC(O)COc2ccc(C34CC5CC(CC(C5)C3)C4)cc2)CC1 (stereo unspecified)	Myeloid diff 2 active, ABHD5 PLIN5 PPI 36.0 | ABHD5 PLIN5 conf inactive | HNF4 counter inactive
O=C(O)c1ccccc1-c1c2cc(I)c(=O)c(I)c-2oc2c(I)c(O)c(I)cc12	Myeloid diff 2 inconclusive, ABHD5 PLIN5 PPI 30! | ABHD5 PLIN5 conf inactive | HNF4 counter inactive
CN(C(=O)c1ccc(S(=O)(=O)c2cccc(Cl)c2)c([N+](=O)[O-])c1)C1CCCCC1	Myeloid diff 2 inconclusive
Fc1ccccc1C1CC(c2ccco2)=Nc2ccccc2S1 (stereo unspecified)	Rtt109 Vps75 83.2, ABHD5 PLIN5 PPI 43.2 | ABHD5 PLIN5 conf inactive | HNF4 counter 91.5
C#CCOCCOCCOCCNc1nc(N2CCN(C(=O)CCCCCCCCCCNC(=O)[C@H](CCCCN)n3cc(CCCC(=O)O)nn3)CC2)nc(N2CCN(C(=O)CCCCCCCCCCNC(=O)[C@@H]([C@H](C)O)n3cc(C)nn3)CC2)n1	ABHD5 PLIN5 PPI 36.7 (no result: sPLA2-III inh) | ABHD5 PLIN5 conf inactive | HNF4 counter inactive
CC(C)Cc1nnc(NC(=O)CCC(=O)N2CCC(C)CC2)s1	none
Cc1cn([C@H]2C[C@H](O)[C@@H](CNCc3ccccc3OCCCN3CCOCC3)O2)c(=O)[nH]c1=O	none (no result: Rtt109 Vps75)
CCN(CC)CCNC(=O)CCc1nn(C)c(=O)c2ccccc12	none
Cn1cc(C(=O)N/N=C/C(Br)=C\c2ccccc2)ccc1=O	ABHD5 PLIN5 PPI 26 (no result: Myeloid diff 2) | ABHD5 PLIN5 conf inactive | HNF4 counter 26
CCC1C/C(=C\c2cccnc2)C(=O)/C(=C/c2cccnc2)C1 (stereo unspecified)	ABHD5 PLIN5 PPI 90.5 | ABHD5 PLIN5 conf 102.4 | HNF4 counter 100.3
Cn1c(=O)c(Nc2ccc(O)cc2)c2c3c(cccc31)C(=O)c1ccccc1-2	Myeloid diff 2 inconclusive, DAGLB inhibitor 43.8, ABHD5 PLIN5 PPI 24.9 | ABHD5 PLIN5 conf 22.0 | HNF4 counter 19.9
CCOC(=O)/C(=C/c1ccc(OC(F)F)cc1)C1=Nn2c(nnc2-c2ccc(Cl)cc2)SC1	ABHD5 PLIN5 PPI 41.9 | ABHD5 PLIN5 conf 101.0 | HNF4 counter 91.0
CC(C)(C)OC(=O)NCc1ccc(CNC(=O)c2nc[nH]c2C(=O)NCc2ccccc2)cc1	none
O=Cc1ccc(-c2ccccc2C(=O)O)o1	none
O=c1[nH]cnc2c1N=C(c1cccc([N+](=O)[O-])c1)CC(c1ccccc1)N2 (stereo unspecified)	ABHD5 PLIN5 PPI 45 (no result: Myeloid diff 2) | ABHD5 PLIN5 conf inactive | HNF4 counter 26
